Results published in the supplement of paper PMC11417369.
The full ranking holds about 25,000 sequences; the median of “ln(normalized median fluorescence intensity)” is about 7.1, and the highest 2% start at about 10. Shown is part of a subset that was picked to be rich in the highest values.

test system: PfSIP2 AP2 domain 1 (GST-tagged); experiment: gcPBM binding intensity (ln(normalized median fluorescence intensity)); higher = stronger DNA binding
Method in brief: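 Binding intensity values are the highest Masliner-normalised natural-log median intensity among replicate spots of either probe orientation. The binding step lasted 1 h in 1× PBS with 1% milk, 0.2 mg/ml BSA, 0.5% salmon testes DNA and 0.03% Triton X-100, using GST-tagged P. falciparum DNA-binding domains expressed in E. coli on an Agilent 4 × 180k array of primer-extended double-stranded 36-bp intergenic genomic probes plus negative controls. Alexa488 anti-GST antibody and a 488 nm scan detected bound protein.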

Row | Sequence | gcPBM binding intensity (ln)
1 | AGCTATATAAATAATACATGCATTGTTCAGGTATTT [TGCATGCA_site964] | 6.83
2 | TGTGTATAAGTCACTTGTACTAGTAGTAAAAAAAAA [XGTACX_site4341] | 6.85
3 | CATAAAAATGAACATACACACATATATTTATTTATA [CACACA_site7222] | 6.85
4 | ATCTTTCAATAATTCACACATATATATATATATATA [CACACA_site4598] | 9.91
5 | AAGCGAATCTATATCACACACAAAAAAATCAGACTA [CACACA_site7072] | 6.94
6 | TAAGTATATTTCTGCACACAAAAAAAAAAACCAAAA [CACACA_site4056] | 7.18
7 | TATTTTTGGTTATGTGTGCACTATGAACAACAAAAT | 10.5
8 | TATTTATTGTGACACTTTTATTATTTTATGATAAAA [CACACA_negctrl_site37] | 6.97
9 | TTATTTTATTTTTGTGCACACTGATAAATTGAAAAG [CACACA_site2949] | 10.2
10 | ATCATATTTATATTGGTGCATTATGCATGAAATTTA [GTGCAC_site9571] | 9.94
11 | AAGGCAAGCACTTAAACATGCATATAATAATATCAT [TGCATGCA_site698] | 7.36
12 | AGAAAAAAACAACATGCACACGCACCCACAAAAAAA [CACACA_site7908] | 10.2
13 | ATAAAATATATATGCACACACATATATATTTCATAC [CACACA_site3547] | 7.24
14 | TATGTGTGCAAAAACTGTACACATTAAAGGTATATA [XGTACX_site7627] | 7.54
15 | TCGAATATCTTATAGGTGCATCATAAATACATATGT | 10.8
16 | AAATATTTATAAATTGCACACAAATAATAACATTAT [CACACA_site8737] | 7
17 | ATACTTTTATTTTTGGTGCATATATCATGTAGACGT | 10.2
18 | TCTATTTTTTATATGGTGCATTGTTCTTATTAATAT [GTGCAC_site9392] | 10.5
19 | AAAAAAAAAAAAAGCACACATATAAATATGAATAAA [CACACA_site1393] | 7.18
20 | AATATATATATATGTGCACACATATATAATATGTAT [CACACA_site716] | 8.55
21 | ATTTTAAAAAGGATAGTGCAAATGTTAAAATAGGAC | 8.74
22 | TATATACATATATGCACACAAAAAAATATATATTTT [CACACA_site1729] | 7.3
23 | CACACAGGTAAAAAGGTGCAGTTGAAATATTCCTCA [GTGCAC_site9730] | 11.1
24 | AATATAAAAAGGCACACACACAAAAAAAAAAAAAAA [CACACA_site896] | 7.13

Row | Sequence | gcPBM binding intensity (ln)
25 | ACCATATAAAGTTAGGTGCATTTGTATGTATCTTAC | 9.18
26 | TTTATTTTTATTTTTGTGCACGGGATTAAATAAAAG [GTGCAC_site9842] | 10.5
27 | GTACACCTATAATATACACACAACAAATATGCACAT [CACACA_site6603] | 8.84
28 | AGTGTTTTTTATAAAGTGCAATATAAAAACAAAATG | 8.59
29 | TATATATATATATGTGCACACATAAAGATATTATTT [CACACA_site3734] | 9.38
30 | TTTCCTCATTTTATCATACACACTTGTTTATATGTG [CACACA_site8202] | 6.92
31 | GCAATTTTTTTTAAGAGTACTAATATATTATAGTGG [XGTACX_site7316] | 7.11
32 | CATATTTACTATCACACACACGATATATATAAATAT [CACACA_site1241] | 7.25
33 | GAAAAATATATTCTGGTGCATGAATAAAATCATAAA | 10.2
34 | ACATATAATAAAATAGTGCATTGTTAGTTTTATATA | 9.85
35 | ATAAAAATTGATTATACACACGCGCCCAGACAACAA [CACACA_site5870] | 7.24
36 | AATATAAGAATATATACACACATAAATACATACATA [CACACA_site4128] | 7.01
37 | CATAATTTAAAAAAGGTGCAAAATGGATAATATATA [GTGCAC_site9657] | 11
38 | TTTTTTGTTATGCGGGTGCATATAATAATGTGATGA | 10.8
39 | AATATATGGTTTCATGATATTAAATTCAAAATAATG [CACACA_negctrl_site318] | 6.75
40 | TTTATTTTATCATTTGCACACGCACCCCCACATAAA [CACACA_site8007] | 11.5
41 | TTTTTATTAAGACATGCATGGAAACGCACTATTTTA [TGCATGCA_site999] | 9.74
42 | AAAAAAAAAAAAAAAGTGCACTGAAAATATATTGAA [GTGCAC_site9395] | 10.9
43 | TTTGTTCATATTATTGTGCACTTAAACGTAACAAAA [GTGCAC_site9505] | 10.2
44 | AGCAAAACAAAAAAATTAAAATTAACATATAATCAT [GTGCAC_negctrl_site393] | 6.7
45 | TAATATAATATATAGGTGCAATATTAACAAAAATTT | 9.61
46 | TTTTTTATTAAATATATATAATAATAATAATTTGTA [CACACA_negctrl_site1719] | 6.88
47 | ATATATAAATAAATAGTGCATTTTAATATTTAACGT | 9.27
